Compound activity (PubChem)
FLuc inh: firefly luciferase inhibition; purified firefly luciferase, luminescence, 8 min; Potency, µM (titrated, usually from 57.1 µM), inactives show at the top dose activity change, negative = inhibition, actives largely listed as inhibitors; actives 2.2% (n = 72,000); active means well fitted inhibition curve with a large enough effect; inconclusive means small, poorly fitted or top-dose-only effect; further: on the % scale 0 is the no-effect control and ±100 the full control effect; nearly all actives have a fitted effect of over 40% in size
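Titration-based qHTS; buffer 50 mM imidazole pH 7.2, 50 mM KCl, 7 mM MgCl2, 10 uM ATP, 0.01% Tween 20, 0.05% BSA; luciferase/luciferin detector mix added after compound; 8 min, ambient; luminescence.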
GBA activity: modulators of human glucocerebrosidase. AID 360. actives 1.1% (n = 48,000). P04062. purified enzyme, resorufin glucoside fluorescence (screen aimed at inhibitors), 20 min. Potency, µM; in the data active means potency below about 15 µM; inconclusive means mostly about 16 µM to 33 µM;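 further: the screen sought inhibitors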
Target sequence (P04062 whole entry, looked up): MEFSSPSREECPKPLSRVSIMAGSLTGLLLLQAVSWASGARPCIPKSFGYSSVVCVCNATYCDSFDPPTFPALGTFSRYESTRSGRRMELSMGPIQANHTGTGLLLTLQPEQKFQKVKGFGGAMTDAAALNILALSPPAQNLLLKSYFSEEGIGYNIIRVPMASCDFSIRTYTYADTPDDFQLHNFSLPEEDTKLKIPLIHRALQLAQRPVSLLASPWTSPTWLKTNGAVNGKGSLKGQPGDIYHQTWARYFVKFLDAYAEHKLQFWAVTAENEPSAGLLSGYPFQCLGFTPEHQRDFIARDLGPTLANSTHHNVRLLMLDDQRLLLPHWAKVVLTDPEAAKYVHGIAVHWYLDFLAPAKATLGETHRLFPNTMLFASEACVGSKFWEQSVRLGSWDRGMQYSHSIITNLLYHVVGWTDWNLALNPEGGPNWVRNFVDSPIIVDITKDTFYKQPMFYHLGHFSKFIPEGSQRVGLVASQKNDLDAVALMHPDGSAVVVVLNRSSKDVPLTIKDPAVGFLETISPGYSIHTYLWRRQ
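Wild-type enzyme at 0.2 nM final in 50mM citric acid/KH2PO4, 10mM sodium taurocholate, 0.01% tween-20, pH 5.9, with resorufin beta-D-glucopyranoside at 30 uM final. Compounds titrated, 20 min at RT, red fluorescence read; AC50 from titration.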
PK Bst: alters activity of Bacillus stearothermophilus pyruvate kinase. purified pyruvate kinase, luminescence ATP production; ribose 5-phosphate activator present at AC10. Potency, µM. actives 1.2% (n = 51,000). AID 361; in the data active means potency below about 11 µM; inconclusive means mostly about 12 µM to 25 µM;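 the screen sought inhibitors and activators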;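 further: scaled between full activation by ribose 5 phosphate and full inhibition by luteolin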
Starred values were filed as active, the others as inactive; [ ] = remark or other dose. The list is not random: actives were taken first. Their share in the collection is about 3.2%. Potency means the concentration at half of the fitted maximal effect.

Results for CSCc1nnc(NC(=O)c2ccc(S(=O)(=O)N(CC(C)C)CC(C)C)cc2)o1 ?
FLuc inh: 1%; GBA activity: 6.8*; PK Bst: >57

How did O=c1[nH]c(N2CCc3ccccc32)nc2c1CCCC2 do in these assays?
FLuc inh: 0%; GBA activity: >77; PK Bst: >57

What do the screens show for `O=C1OCCC1Sc1nnc(-c2ccco2)o1` (stereo not drawn)?
FLuc inh: 0%; GBA activity: >77; PK Bst: >57

Results for CN(C(=O)c1ccc2c(c1)OCO2)C1(C(=O)NC2CCCC2)CCCCC1 ?
FLuc inh: -1%; GBA activity: >77; PK Bst: inconclusive

What do the screens show for `COCCNC(=O)c1ccc(NS(=O)(=O)c2cc(C)ccc2C)cc1`?
FLuc inh: -2%; GBA activity: 7.1*; PK Bst: inactive

How did CN(C)S(=O)(=O)c1ccc(Nc2ccc(O)c3c2C(=O)c2c([N+](=O)[O-])ccc(O)c2C3=O)cc1 do in these assays?
FLuc inh: -10%[11.4 µM]

What do the screens show for `O=C(Nc1ccc2c(c1)OCCO2)c1c(F)c(F)c(F)c(F)c1F`?
FLuc inh: 1%; GBA activity: >77; PK Bst: >57

Results for CCc1nnc(NC(=O)CCC(=O)N2CCN(Cc3ccc(Cl)cc3)CC2)s1 ?
FLuc inh: 3%; GBA activity: >77; PK Bst: >57

Results for N#Cc1nc(Cc2cccc3ccccc23)oc1NCCCn1ccnc1 ?
FLuc inh: -2%; GBA activity: 13*; PK Bst: inconclusive

How did Fc1cccc(Cl)c1/C=N\N=C1c2ccccc2-c2ccccc21 do in these assays?
FLuc inh: -1%[11.4 µM]

What do the screens show for `CCCCNC(=O)c1cc(-c2ccc(OC)cc2)on1`?
FLuc inh: -6%; GBA activity: >77; PK Bst: >57

How did c1ccc(-c2ccccc2-c2nc(-c3cccnc3)no2)cc1 do in these assays?
FLuc inh: 2%; GBA activity: >77; PK Bst: >57

What do the screens show for `COc1ccc(NC(=O)c2ccco2)c(OC)c1`?
FLuc inh: -7%; GBA activity: >77; PK Bst: >57

What do the screens show for `c1ccc2c(c1)c1ccccc1n2Cn1c2ccccc2c2ccccc21`?
FLuc inh: -1%[11.4 µM]

What do the screens show for `S=C(S)O[C@@H]1C[C@@H]2C[C@H]1[C@@H]1CCC[C@H]21`?
FLuc inh: -13%

Results for O=C(Nc1ccccc1)N(O)c1ccc(Cl)cc1 ?
FLuc inh: 13µM*; GBA activity: >77; PK Bst: inconclusive

What do the screens show for `COc1cc2nncc(SCc3ccc(Cl)c(Cl)c3)c2cc1OC`?
FLuc inh: 2%[11.4 µM]

What do the screens show for `O=C(c1ccco1)N1CCn2c1nc1ccccc12`?
FLuc inh: -30%; GBA activity: >77

Results for Clc1ccc(C(c2nnnn2C2CCCCC2)N(Cc2cccnc2)Cc2ccco2)cc1 (stereo not drawn) ?
FLuc inh: 3%; GBA activity: 13*; PK Bst: >57

Results for Cc1nc2c(cnn2-c2ccc(Cl)cc2)c(=O)n1-c1ccc2c(c1)OCCO2 ?
FLuc inh: 2%; GBA activity: >77; PK Bst: >57

How did CCc1ccc(CNc2ccc(O)cc2)cc1 do in these assays?
FLuc inh: -9%; GBA activity: 11*

How did CCc1cc2c(nc1CC)CCN(CC/C(C)=N/O[C@@H](C)CN1CCCc3nc(C)c(C)cc31)C2 do in these assays?
FLuc inh: 0%[11.4 µM]

Results for CN1CC[C@@]23c4ccccc4N[C@H]1[C@]21CCN(C)[C@@H]3Nc2ccccc21 ?
FLuc inh: 8%[25.5 µM]

Results for O=C(O)c1ccc(C(=O)O)c(C(=O)O)c1.[NH-][C@@H]1CCCC[C@@H]1[NH-].[Pt] ?
FLuc inh: -3%[11.4 µM]

What do the screens show for `CCCC(=O)Nc1ccc2oc(-c3cccnc3)nc2c1`?
FLuc inh: -14%; GBA activity: inconclusive

Results for CCOc1ccc2nc(N3CCOCC3)nc(C)c2c1 ?
FLuc inh: 16µM*; PK Bst: inactive

Results for O=C(NC1CCCCCCC1)c1ccc2c(c1)OCO2 ?
FLuc inh: 16µM*; GBA activity: >77

What do the screens show for `CCCCCc1nc2c(=O)n(C)c3ccccc3c2o1`?
FLuc inh: 0%; GBA activity: >77

What do the screens show for `CCCCCCCCCC(=O)O[C@H](CC(=O)O)C[N+](C)(C)C`?
FLuc inh: 0%

How did O=C(/C=C/N1CCOCC1)c1cc2ccccc2o1 do in these assays?
FLuc inh: 13µM*

How did COc1ccc(OC)c(CN2CCN(C(=O)c3cccs3)CC2)c1 do in these assays?
FLuc inh: 2%; GBA activity: >77; PK Bst: >57

Results for CC(C)N1C(=O)CCC1C(=O)N1CCC(Cc2ccccc2)CC1 (stereo not drawn) ?
FLuc inh: 2%

Results for c1ccc2c(c1)NC1(CCCC1)n1c-2nc2ccccc21 ?
FLuc inh: 25µM*; PK Bst: inactive

Results for CCn1nnc(NC(=O)c2ccc(-c3ccc(Cl)cc3)o2)n1 ?
FLuc inh: -18%; GBA activity: inconclusive; PK Bst: 6.5*

Results for O=C(Nc1ccc2oc(-c3ccncc3)nc2c1)c1ccccc1F ?
FLuc inh: -12%; GBA activity: >77

How did CCc1nnc(NC(=O)CCC(=O)Nc2ccccc2)s1 do in these assays?
FLuc inh: 3%; PK Bst: >57

Results for NC(=O)c1cnn2c(C(F)(F)F)cc(-c3ccc(F)cc3)nc12 ?
FLuc inh: -2%; GBA activity: >77; PK Bst: 2.7*

How did O=C(NCc1cccs1)Nc1cccs1 do in these assays?
FLuc inh: -4%; GBA activity: >77; PK Bst: >57

How did Nc1c(C(=O)NCC2CCCO2)c2nc3ccccc3nc2n1-c1ccccc1 (stereo not drawn) do in these assays?
FLuc inh: 2%; GBA activity: >77; PK Bst: >57

Results for CC(C)CCC[C@@H](C)[C@@H]1CC[C@@H]2[C@H]3CC[C@H]4C[C@@H](N)CC[C@@]4(C)[C@@H]3CC[C@]21C ?
FLuc inh: 3%[11.4 µM]

What do the screens show for `C#CCCCO/N=C1/C[C@@H](O)[C@@H](O)[C@@H]2[C@@H]3C(=O)N([C@@H](C)c4ccccc4)C(=O)[C@H]3CC[C@@H]12`?
FLuc inh: 1%[11.4 µM]

What do the screens show for `O=c1[nH]c(N2CCc3ccccc3C2)nc2c1CCC2`?
FLuc inh: -1%; GBA activity: >77; PK Bst: >57

Results for Nc1nc(CSc2ccccn2)nc(Nc2ccccc2)n1 ?
FLuc inh: 20µM*; GBA activity: >77

Results for O=C(c1cnccn1)N1CCC2(CC1)CCN(c1ccccc1)CC2 ?
FLuc inh: 0%[11.4 µM]

How did COc1cc(NC(=O)C(C)C)ccc1NC(=O)c1ccco1 do in these assays?
FLuc inh: 20µM*; GBA activity: >77

What do the screens show for `Cc1cc(-c2ccccc2)nc2cc(C(=O)NCCCn3ccnc3)nn12`?
FLuc inh: 1%; GBA activity: >77; PK Bst: >57

Results for O=C(O)c1cccc(-n2nnnc2SCc2ccccn2)c1 ?
FLuc inh: 0%; GBA activity: >77; PK Bst: >57

Results for NC(=O)c1cc(-c2ccccc2)nc(N2CCOCC2)n1 ?
FLuc inh: 2%; GBA activity: >77; PK Bst: 4*

Results for O=C(c1csnn1)N1CCC[C@@]2(CCN(Cc3cc(C(F)(F)F)cc(C(F)(F)F)c3)C2)C1 ?
FLuc inh: 1%[11.4 µM]

What do the screens show for `Cc1occc1-c1nc(-c2ccncc2)no1`?
FLuc inh: -3%; GBA activity: >77

What do the screens show for `COCC(C)Nc1ncnc2c1cnn2-c1ccc(Cl)cc1` (stereo not drawn)?
FLuc inh: 7.9µM*; PK Bst: 11*

Results for CCOc1ccc(/C(=N\O)C(C)NO)cc1 (stereo not drawn) ?
FLuc inh: 2%

How did Cc1ccsc1C(=O)OCc1csc(-c2ccccc2)n1 do in these assays?
FLuc inh: 7.9µM*; GBA activity: >77; PK Bst: 7.1*

What do the screens show for `CCOc1ccc(-c2nn3c(-c4ccc(OC)cc4)nnc3s2)cc1`?
FLuc inh: 0%[25.5 µM]; PK Bst: >11
